Data as given in PubChem BioAssay.
Where “and” joins values, the source holds several entries; their conditions need not be identical. Equal values may be shown once. Calls of active or inactive are those of the source.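 Rule for the calls: active = compounds whose cell count with miR-34 switched on is under 0.7 times the count with it off; inactive = the rest.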

Test: sensitizers of A549 cells to miR-34 induction, primary screen, imaging, A549 dox-inducible miR-34, nuclei and caspase counts (AID 1347080); note: test concentration not given here
Settings: A549 miR-34 inducible, Hoechst nuclei count, 48 h
[1] = stronger effect = lower value, cell number ratio, induced over uninduced
[2] = measured here: relative caspase fold change +Dox/-Dox
[3] = measured here: total cells with miR-34 induction, stronger effect = lower value
[4] = measured here: total cells without miR-34 induction

Structure (SMILES)	fold change [1]	fold change [2]	cell count [3]	cell count [4]
CCCCCCCCCCCCCCCCCC(=O)OCC	0.95 (inactive)	2.18	5760	6060
OC1C[C@@H]2[C@@H](CC[C@@H](O)CCc3ccccc3)[C@H](O)C[C@@H]2O1 (stereo partly specified)	1.04 (inactive)	0.862	6130	5890
CCCCC[C@@H](O)CC[C@H]1[C@H](O)CC(=O)[C@@H]1CCCCCCC(=O)O	0.971 (inactive)	1.47	5350	5510
CCCCC[C@H](O)/C=C/[C@@H]1[C@H]2C/C=C\CCCC(=O)O[C@@H]1C[C@@H]2O	0.912 (inactive)	0.907	5380	5900
O=C(NCCN1CCC(n2c(=O)[nH]c3cc(Cl)ccc32)CC1)c1ccc(F)cc1	0.968 (inactive)	1.46	6040	6240
CCCCC[C@H](O)/C=C/[C@H]1C(=O)C[C@H](O)[C@@H]1C/C=C\CCCC(=O)OCC(O)CO (stereo partly specified)	1.06 (inactive)	1.71	6090	5740
CCCCC[C@H](O)/C=C/[C@H]1C2CC(CO2)[C@@H]1CCCCCCC(=O)O (stereo partly specified)	0.941 (inactive)	0.43	5850	6210
CCCCCC/C=C\CCCC(=O)CC(=O)N[C@H]1CCOC1=O	1.06 (inactive)	1.36	6290	5940
CCCCCC(=O)/C=C/[C@H]1[C@H](O)CC(=O)[C@@H]1CCCCCCC(=O)O	1.03 (inactive)	1.35	5840	5690
CC#CCC(C)[C@H](O)/C=C/[C@@H]1[C@H]2C/C(=C\CCCC(=O)O)C[C@H]2C[C@H]1O (stereo partly specified)	0.896 (inactive)	1.12	5570	6220
NCCCNCCCCN(CCCN)[N+]([O-])=NO	1.02 (inactive)	1.33	5980	5880
O=C1N[C@@H]2[C@@H](O)[C@@H](O)[C@H](O)[C@@H](CO)N2C1=O	0.921 (inactive)	0.979	4980	5410
CCCCCCC[C@H](O)/C=C/[C@@H]1[C@@H](C/C=C\CCCC(=O)O)[C@@H](O)C[C@H]1O	0.945 (inactive)	1.5	6150	6520
CC(C)OC(=O)CCC/C=C\C[C@@H]1[C@@H](/C=C/[C@@H](O)CCc2ccccc2)[C@H](O)C[C@@H]1O	0.961 (inactive)	1.39	5640	5870
COc1cc([C@@H]2c3cc4c(cc3[C@@H](OC3OC5COC(C)OC5C(O)C3O)[C@H]3COC(=O)[C@H]23)OCO4)cc(OC)c1O (stereo partly specified)	0.828 (inactive)	1.04	1840	2230
CC#CCC(C)C(=O)/C=C/[C@@H]1[C@H]2C/C(=C/CCCC(=O)O)C[C@H]2C[C@H]1O (stereo partly specified)	0.968 (inactive)	3.57	5500	5680
CCCCC[C@H](O)/C=C/[C@@H]1[C@@H](C/C=C/CCCC(=O)O)[C@@H](O)C[C@H]1O	0.9 (inactive) and 0.944 (inactive)	1.55 and 0.855	5350 and 5640	5940 and 5970
O=c1[nH]cc(CO)c(=O)[nH]1	1.01 (inactive)	1.05	5770	5720
CCCCC[C@H](O)/C=C/[C@@H]1[C@@H](C/C=C\CCCCCC(=O)O)[C@@H](O)C[C@H]1O	0.876 (inactive)	0.899	5260	6000
O=C(O)CCC/C=C\C[C@@H]1[C@@H](/C=C/C(F)(F)COc2ccccc2)[C@H](O)C[C@@H]1O	1.03 (inactive)	1.05	5600	5440
O=S(=O)(NO)c1ccccc1	1.01 (inactive)	0.412	5110	5060
CCc1c(OCCCCCC(C)(C)c2nn[nH]n2)cc(O)cc1C(C)=O	1.03 (inactive)	0.73	6030	5840
NC(=Nc1ccc(F)cc1)NO	1.01 (inactive)	1.07	5540	5470
CCCCC[C@H](O)/C=C/[C@H]1[C@H](O)CC(=O)[C@@H]1CC(=O)CCCCC(=O)O	0.96 (inactive)	1.25	6410	6680
CC(=O)OCOC(c1ccc2ccccc2c1)P(=O)(OCOC(C)=O)OCOC(C)=O (stereo unspecified)	1.11 (inactive)	0.941	3180	2860
NC(=O)c1cccc(-c2cccc(OC(=O)NCCCCCCc3ccccc3)c2)c1	0.904 (inactive)	0.743	5110	5650
O=C(O)CCCCCC[C@H]1C(=O)NC(=O)N1CCC(O)C1CCCCC1 (stereo partly specified)	1.09 (inactive)	1.38	6150	5640
CCCCC1C(=O)CC[C@H]2[C@@H]1CC(=O)[C@@H]2CCCCCCC(=O)O (stereo partly specified)	0.957 (inactive)	0.967	5230	5460
O=C1OC(O)C(c2cc3ccccc3s2)=C1Br (stereo unspecified)	0.915 (inactive)	0.534	5180	5660
